In PubChem BioAssay (NCATS):
Records with an inconclusive call do not appear. Calls of active or inactive are those of the source. The call rests on the fitted dose curve; in most records, active means well fitted cell-killing curve with a large enough effect; inconclusive means small, poorly fitted or top-dose-only effect, or effect the other way; inactive means flat fitted curve, though single readings scatter.

What follows are compounds tested on PA-1 (assay: Primary qHTS to identify gynecologic anti-cancer compounds using libraries of approved drugs and bioactive compounds (AID 1345084; further: nearly all actives have a fitted effect of over 55% in size)). Conditions: Gynecologic cancer cell panel viability, ATPlite luminescence, 48 h; series mostly up to 57.5 µM; activity change, negative = cytotoxicity: at the top concentration.
Outline: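 Five-concentration response, 48 h; readout is ATP-driven luciferase luminescence.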
On the % scale 0 is the no-effect control and ±100 the full control effect.

Row | SMILES | activity change, negative = cytotoxicity
1 | CCOC(=O)C(CCc1ccccc1)NC1CSC(c2cccs2)CN(CC(=O)O)C1=O (stereo unspecified) | -4.57% (inactive)
2 | O=c1[nH]ccc2cc(OC3CCNCC3)ccc12 | -0.0177% (inactive)
3 | C=C1CCC2C(C)(COC(C)=O)CCCC2(C)C1CCC(C)CC(=O)O (stereo unspecified) | -2.8% [at 38.5 µM] (inactive)
4 | C=C1C(O)CC2C(C(=O)O)=COC(O[C@@H]3O[C@H](COC(=O)/C=C/c4ccc(O)cc4)[C@@H](O)[C@H](O)[C@H]3O)C12 (stereo partly specified) | 16.9% [at 25.3 µM] (inactive)
5 | NC1CCCCN(c2c(F)cc3c(=O)c(C(=O)O)cn(C4CC4)c3c2Cl)C1 (stereo unspecified) | 16.8% [at 25.3 µM] (inactive)
6 | CC(C)(O)/C=C/C1=CC(=O)[C@@](C)(O)C[C@H]1O | 20.4% (inactive)
7 | CC(=O)O[C@H]1C[C@@]2(C)[C@@H](CC[C@H]3[C@@]4(C)C=CC(=O)[C@@H](C)[C@@H]4[C@H](O)C(=O)[C@@]32C)/C1=C(/CCC=C(C)C)C(=O)O | -35.9% [at 25.3 µM] (inactive)
8 | C=C(C)[C@@H]1CC[C@]2(C)CC[C@]3(C)[C@H](CC[C@@H]4[C@@]5(C)CC[C@@H](O)C(C)(C)[C@@H]5CC[C@]43C)[C@@H]12 | -7.76% [at 25.3 µM] (inactive)
9 | CC1=CC(=O)CC(C)(C)C1CCC(C)O[C@@H]1O[C@H](CO[C@@H]2OC[C@@H](O)[C@H](O)[C@H]2O)[C@@H](O)[C@H](O)[C@H]1O (stereo partly specified) | 1.28% [at 25.3 µM] (inactive)
10 | COC(=O)C[C@H]1[C@]2(C)C3=C(C)[C@H](c4ccoc4)C[C@H]3O[C@@H]2[C@H](OC(C)=O)C2[C@](C)(C(=O)OC)C=CC(=O)[C@@]21C (stereo partly specified) | 10.2% [at 25.3 µM] (inactive)
11 | Cc1oc2ccccc2c1CNC(=O)NCc1cccs1 | 4.41% (inactive)
12 | C=C1[C@H](OC(C)=O)[C@H]2[C@@H](OC(C)=O)[C@](C)(OC(C)=O)C[C@]2(OC(C)=O)C(=O)[C@H](C)/C=C/C(C)(C)C(=O)[C@H](OC(=O)C(C)C)[C@H]1OC(C)=O | 4.8% [at 25.3 µM] (inactive)
13 | CCNCc1nc2c(N)nc3ccccc3c2n1CC(C)(C)O | 1.35% (inactive)
14 | CC(=O)O[C@]1(C(C)=O)CC[C@H]2[C@@H]3C[C@H](C)C4=CC(=O)C=C[C@]4(C)[C@@]3(F)[C@@H](O)C[C@@]21C | 12.4% (inactive)
15 | CS(=O)(=O)N(CC(=O)NCC1CC1)c1cc(C(F)(F)F)ccc1Cl | -0.0579% (inactive)
16 | CC(C)CC(=O)O[C@@H]1OC=C(CO[C@@H]2O[C@H](CO)[C@@H](O)[C@H](O)[C@H]2O)[C@H]2[C@@H]3O[C@H]3[C@@](O)(CO)[C@@H]12 | 9.26% [at 25.3 µM] (inactive)

Row | SMILES | activity change, negative = cytotoxicity
17 | CNC12CC3C[C@@](C)(C1)C[C@](C)(C3)C2 | -13.1% (inactive)
18 | C=CC(C)(O)C(O)CC1C(C)(O)C(O)C(O)C2C(C)(C)CCCC21C (stereo unspecified) | -0.891% [at 38.5 µM] (inactive)
19 | N#C[C@@H]1CCCN1C(=O)CNC12CC3CC(CC(O)(C3)C1)C2 | -0.907% (inactive)
20 | CC(C)(O)/C=C/CC(C)(O)C1C(O)CC2(C)C3CCC4C(C)(C)C(=O)CCC4(C)C3CCC12C (stereo unspecified) | 21.9% [at 25.3 µM] (inactive)
21 | CC1OC2OC(=O)C3(C)CC4=C(CO)C5=C(CC(=O)C4(C)C(C1=O)C23)C(C)(C)OC(=O)C5 (stereo unspecified) | -5.86% [at 25.3 µM] (inactive)
22 | C[C@@H]1C(=O)O[C@H](C)[C@H]1CC(=O)[C@](C)(O)[C@H]1CC[C@@]2(O)C3=CC(=O)[C@@H]4C[C@@H](O)[C@@H](O)C[C@]4(C)C3CC[C@]12C (stereo partly specified) | -7.79% [at 25.3 µM] (inactive)
23 | C=C[C@H]1[C@H](O[C@@H]2O[C@H](CO)[C@@H](O)[C@H](O)[C@H]2O)OC=C(C(=O)OC)[C@H]1C/C=C(/C=O)[C@@H]1C(C(=O)OC)=CO[C@@H](O[C@@H]2O[C@H](CO)[C@@H](O)[C@H](O)[C@H]2O)[C@@H]1C=C | 20.1% [at 25.3 µM] (inactive)
24 | Cc1cc2c(c(=O)[nH]1)OC(C(O)CC(C)C)O2 (stereo unspecified) | 16.8% (inactive)
25 | CC(C)=CCC/C(C)=C/Cc1ccc(O)c(C2OC(=O)c3cc(C(=O)O)cc(O)c32)c1O (stereo unspecified) | 5.25% [at 25.3 µM] (inactive)
26 | NC(=O)C(CCC(F)(F)F)N(Cc1ccc(-c2ncon2)cc1F)S(=O)(=O)c1ccc(Cl)cc1 (stereo unspecified) | -13.6% (inactive)
27 | COc1cc(C)c(C(=O)O[C@H]2[C@@H](OC(C)=O)[C@H](n3ccc(=O)[nH]c3=O)O[C@@H]2CO)c(OC)c1 | 18.5% [at 25.3 µM] (inactive)
28 | CC1=C(CCC(C)CC(=O)O)[C@@]2(C)CCCC(C)(C)C2CC1=O (stereo partly specified) | -0.0398% [at 38.5 µM] (inactive)
29 | C[C@@H]1O[C@@H](O[C@H]2[C@H](O)[C@@H](O)[C@H](OC3CCC4(C)C5CCC(C)(C(CO)OC6OC(CO)C(O)C(O)C6O)CC5=CCC4C3(C)C)O[C@@H]2CO)[C@H](O)[C@H](O)[C@H]1O (stereo partly specified) | -5.64% [at 25.3 µM] (inactive)
30 | CC1(C)CCCC2(C)C=C(C(=O)O)C(O)CC12 (stereo unspecified) | -3.07% (inactive)
31 | CC12CCC3c4ccc(OC5OC(C(=O)O)C(O)C(O)C5O)cc4CCC3C1CCC2O (stereo unspecified) | 8.42% (inactive)
